# Assay results taken from PubChem BioAssay (NCI).
# Compounds without any hit were thinned out: in the full panel of roughly 79,000, 15% have a hit. Values without a mark were called inactive. The source made the active and inactive calls. No stated cut-off is given here; in the data, active means growth inhibition above about 70%; inactive means the rest.
# What was measured:
# [1] = NCI Yeast Anticancer Drug Screen. Data for the rad52 strain (AID 147);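 further: 0% = growth of vehicle-treated control cultures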; conditions: S. cerevisiae rad52 mutant growth inhibition, hits give high values
# Outline: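 Screen used a yeast mutant impaired in DNA repair. After compound exposure, growth was measured. Values reflect inhibition compared with vehicle-treated cells.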
# [2] = NCI Yeast Anticancer Drug Screen. Data for the wt1 strain (AID 149);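 further: 0% = growth of vehicle-treated wt1 cultures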; conditions: S. cerevisiae wt1 strain (SPY 50644) growth inhibition, hits give high values
# Outline: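 Measured: growth of wt1 yeast under compound versus vehicle treatment, reported as inhibition.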
# [3] = NCI Yeast Anticancer Drug Screen. Data for the rad50EPP+ strain (AID 151);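 further: 0% = growth of vehicle-treated control cultures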; conditions: S. cerevisiae rad50 mutant strain, hits give high values
# Outline: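 Exposing the rad50EPP+ strain to each compound, growth was compared with vehicle-only cultures to give inhibition.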
# [4] = NCI Yeast Anticancer Drug Screen. Data for the mgt1 strain (AID 153); conditions: S. cerevisiae mgt1 mutant growth inhibition, hits give high values
# Outline: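 Genetically defined yeast (mgt1) treated with compound; inhibition of growth expressed against vehicle-treated controls.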
# [5] = NCI Yeast Anticancer Drug Screen. Data for the rad50 strain (AID 155);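 further: 0% = growth of vehicle-only cultures of the same strain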; conditions: S. cerevisiae rad50 strain growth inhibition, hits give high values
# Outline: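 Growth of the mutant yeast was measured after compound exposure and referenced to vehicle-treated cultures.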
# [6] = NCI Yeast Anticancer Drug Screen. Data for the mec2-1 strain (AID 157); conditions: S. cerevisiae mec2-1 strain, hits give high values
# Outline: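 Readout is yeast growth inhibition, normalised to vehicle-treated controls, in the mec2-1 strain exposed to compound.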
# [7] = NCI Yeast Anticancer Drug Screen. Data for the rad14 strain (AID 159);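 further: 0% = growth of vehicle-treated control cultures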; conditions: S. cerevisiae rad14 strain growth inhibition, hits give high values
# Outline: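 Here, inhibition of yeast growth was measured after compound exposure, using a strain with a genetic defect in DNA damage repair and vehicle-treated cultures as the reference.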
# [8] = NCI Yeast Anticancer Drug Screen. Data for the sgs1 mgt1 strain (AID 161);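 further: 0% = growth of cultures given vehicle only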; conditions: S. cerevisiae sgs1 mgt1 strain, hits give high values
# Outline: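 Yeast cells carrying a defined DNA-repair defect were exposed to test compounds. Growth inhibition was measured relative to vehicle-treated controls.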
# [9] = NCI Yeast Anticancer Drug Screen. Data for the CLN2oe strain (AID 163);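 further: 0% = growth of vehicle-only control cultures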; conditions: S. cerevisiae CLN2oe strain, hits give high values
# Outline: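 Values reflect how much compound exposure reduced yeast growth, referenced to vehicle-exposed cells. Assay organism is a strain with a defined genetic change affecting cell-cycle control.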
# [10] = NCI Yeast Anticancer Drug Screen. Data for the cln2 rad14 strain (AID 165);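 further: 0% = growth equal to vehicle treated cultures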; conditions: S. cerevisiae cln2 rad14 strain, hits give high values
# Outline: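 Relative to vehicle controls, growth inhibition of compound-treated cln2 rad14 yeast was recorded.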
# [11] = NCI Yeast Anticancer Drug Screen. Data for the bub3 strain (AID 167); conditions: S. cerevisiae bub3 mutant strain, hits give high values
# Outline: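 Whole-cell yeast assay. The mutant strain was incubated with compounds, and growth inhibition was determined by comparison with vehicle-treated cells.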
# [12] = NCI Yeast Anticancer Drug Screen. Data for the wt2 strain (AID 169);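 further: 0% = growth of vehicle-treated yeast cultures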; conditions: S. cerevisiae wt2 strain growth inhibition, hits give high values
# Outline: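 Values express reduction in yeast growth under compound treatment, referenced to vehicle-treated cells.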
# [13] = NCI Yeast Anticancer Drug Screen. Data for the mlh1 strain (AID 171);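 further: 0% = growth of vehicle-treated control cultures of the same strain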; conditions: S. cerevisiae mlh1 strain growth inhibition, hits give high values
# Outline: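 Steps: expose the defined-mutant yeast strain to compound; expose a parallel culture to vehicle; measure growth; express compound effect as inhibition relative to the vehicle culture.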
# [14] = NCI Yeast Anticancer Drug Screen. Data for the sgs1 strain (AID 173);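 further: 0% = growth of vehicle-only control cultures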; conditions: S. cerevisiae sgs1 mutant, hits give high values
# Outline: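 Treat defined-mutant yeast with compound; measure growth; calculate inhibition relative to vehicle-treated cells.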
# [15] = NCI Yeast Anticancer Drug Screen. Data for the mlh1 rad18 strain (AID 175); conditions: S. cerevisiae mlh1 rad18 strain growth inhibition, hits give high values
# Outline: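 Test agents were incubated with a yeast strain of defined genotype (DNA damage repair defect). Inhibition of growth was derived by comparison with vehicle-exposed cultures.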
# [16] = NCI Yeast Anticancer Drug Screen. Data for the rad18 strain (AID 177); conditions: S. cerevisiae rad18 mutant growth inhibition, hits give high values
# Outline: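 A genetically defined yeast mutant impaired in DNA damage repair was treated with test compounds, then its growth was measured against cultures receiving vehicle alone.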
# [17] = at 5.0 µM (retest, dose inferred, filed as 0.5)
# [18] = at 50.0 µM (retest, dose inferred, filed as 5.0)
smiles,measurement,setting,value
CCC1(O)C(=O)OCc2c1cc1n(c2=O)Cc2c-1nc1ccccc1c2OC (stereo not given),growth inhibition,[1]; at 1.2 µM,80% (active)
same,growth inhibition,[1]; at 3.7 µM,90% (active)
same,growth inhibition,[1]; at 11.0 µM,93% (active)
same,growth inhibition,[1]; at 33.0 µM,93% (active)
same,growth inhibition,[1]; at 100.0 µM,90% (active)
same,growth inhibition,[2]; at 1.2 µM,11%
same,growth inhibition,[2]; at 3.7 µM,12%
same,growth inhibition,[2]; at 11.0 µM,13%
same,growth inhibition,[2]; at 33.0 µM,12%
same,growth inhibition,[2]; at 100.0 µM,11%
same,growth inhibition,[3]; at 1.2 µM,15%
same,growth inhibition,[3]; at 3.7 µM,28%
same,growth inhibition,[3]; at 11.0 µM,10%
same,growth inhibition,[3]; at 33.0 µM,22%
same,growth inhibition,[3]; at 100.0 µM,27%
same,growth inhibition,[4]; at 1.2 µM,-1%
same,growth inhibition,[4]; at 3.7 µM,10%
same,growth inhibition,[4]; at 11.0 µM,4%
same,growth inhibition,[4]; at 33.0 µM,8%
same,growth inhibition,[4]; at 100.0 µM,-10%
same,growth inhibition,[5]; at 1.2 µM,85% (active)
same,growth inhibition,[5]; at 3.7 µM,93% (active)
same,growth inhibition,[5]; [17],94% (active)
same,growth inhibition,[5]; at 11.0 µM,94% (active)
same,growth inhibition,[5]; at 33.0 µM,94% (active)
same,growth inhibition,[5]; [18],90% (active)
same,growth inhibition,[5]; at 50.0 µM,71.2% (active)
same,growth inhibition,[5]; at 100.0 µM,93% (active)
same,growth inhibition,[6]; at 1.2 µM,1%
same,growth inhibition,[6]; at 3.7 µM,13%
same,growth inhibition,[6]; [17],54%
same,growth inhibition,[6]; at 11.0 µM,28%
same,growth inhibition,[6]; at 33.0 µM,41%
same,growth inhibition,[6]; [18],62%
same,growth inhibition,[6]; at 50.0 µM,33.1%
same,growth inhibition,[6]; at 100.0 µM,43%
same,growth inhibition,[7]; at 1.2 µM,6%
same,growth inhibition,[7]; at 3.7 µM,17%
same,growth inhibition,[7]; at 11.0 µM,15%
same,growth inhibition,[7]; at 33.0 µM,20%
same,growth inhibition,[7]; at 100.0 µM,15%
same,growth inhibition,[8]; [17],31%
same,growth inhibition,[8]; [18],33%
same,growth inhibition,[8]; at 50.0 µM,-13.6%
same,growth inhibition,[9]; at 1.2 µM,-8%
same,growth inhibition,[9]; at 3.7 µM,8%
same,growth inhibition,[9]; at 11.0 µM,16%
same,growth inhibition,[9]; at 33.0 µM,24%
same,growth inhibition,[9]; at 100.0 µM,27%
same,growth inhibition,[10]; [17],19%
same,growth inhibition,[10]; [18],18%
same,growth inhibition,[10]; at 50.0 µM,2.7%
same,growth inhibition,[11]; at 1.2 µM,-10%
same,growth inhibition,[11]; at 3.7 µM,-1%
same,growth inhibition,[11]; [17],6%
same,growth inhibition,[11]; at 11.0 µM,0%
same,growth inhibition,[11]; at 33.0 µM,0%
same,growth inhibition,[11]; [18],11%
same,growth inhibition,[11]; at 50.0 µM,-41.5%
same,growth inhibition,[11]; at 100.0 µM,-13%
same,growth inhibition,[12]; at 1.2 µM,10%
same,growth inhibition,[12]; at 3.7 µM,-5%
same,growth inhibition,[12]; at 11.0 µM,-10%
same,growth inhibition,[12]; at 33.0 µM,2%
same,growth inhibition,[12]; at 100.0 µM,-17%
same,growth inhibition,[13]; at 1.2 µM,7%
same,growth inhibition,[13]; at 3.7 µM,19%
same,growth inhibition,[13]; at 11.0 µM,22%
same,growth inhibition,[13]; at 33.0 µM,20%
same,growth inhibition,[13]; at 100.0 µM,8%
same,growth inhibition,[14]; at 1.2 µM,12%
same,growth inhibition,[14]; at 3.7 µM,18%
same,growth inhibition,[14]; at 11.0 µM,20%
same,growth inhibition,[14]; at 33.0 µM,25%
same,growth inhibition,[14]; at 100.0 µM,8%
same,growth inhibition,[15]; [17],43%
same,growth inhibition,[15]; [18],33%
same,growth inhibition,[16]; at 1.2 µM,1%
same,growth inhibition,[16]; at 3.7 µM,-4%
same,growth inhibition,[16]; at 11.0 µM,5%
same,growth inhibition,[16]; at 33.0 µM,1%
same,growth inhibition,[16]; at 100.0 µM,1%
C[N+](CCCl)(CCCl)Cc1cccc2cccc([N+](=O)[O-])c12,growth inhibition,[1]; at 1.2 µM,31%
same,growth inhibition,[1]; at 3.7 µM,47%
same,growth inhibition,[1]; at 11.0 µM,74% (active)
same,growth inhibition,[1]; at 33.0 µM,92% (active)
same,growth inhibition,[1]; at 100.0 µM,94% (active)
same,growth inhibition,[2]; at 1.2 µM,31%
same,growth inhibition,[2]; at 3.7 µM,9%
same,growth inhibition,[2]; at 11.0 µM,31%
same,growth inhibition,[2]; at 33.0 µM,28%
same,growth inhibition,[2]; at 100.0 µM,39%
same,growth inhibition,[3]; at 1.2 µM,20%
same,growth inhibition,[3]; at 3.7 µM,35%
same,growth inhibition,[3]; at 11.0 µM,80% (active)
same,growth inhibition,[3]; at 33.0 µM,95% (active)
same,growth inhibition,[3]; at 100.0 µM,96% (active)
same,growth inhibition,[4]; at 1.2 µM,3%
same,growth inhibition,[4]; at 3.7 µM,6%
same,growth inhibition,[4]; at 11.0 µM,-15%
same,growth inhibition,[4]; at 33.0 µM,-5%
same,growth inhibition,[4]; at 100.0 µM,9%
same,growth inhibition,[5]; at 1.2 µM,26%
same,growth inhibition,[5]; at 3.7 µM,44%
same,growth inhibition,[5]; [17],37%
same,growth inhibition,[5]; at 11.0 µM,67%
same,growth inhibition,[5]; at 33.0 µM,90% (active)
same,growth inhibition,[5]; [18],85% (active)
same,growth inhibition,[5]; at 50.0 µM,80.1% (active)
same,growth inhibition,[5]; at 100.0 µM,94% (active)
same,growth inhibition,[6]; at 1.2 µM,-4%
same,growth inhibition,[6]; at 3.7 µM,10%
same,growth inhibition,[6]; [17],1%
same,growth inhibition,[6]; at 11.0 µM,10%
same,growth inhibition,[6]; at 33.0 µM,44%
same,growth inhibition,[6]; [18],56%
same,growth inhibition,[6]; at 50.0 µM,47%
same,growth inhibition,[6]; at 100.0 µM,77% (active)
same,growth inhibition,[7]; at 1.2 µM,-9%
same,growth inhibition,[7]; at 3.7 µM,-1%
same,growth inhibition,[7]; at 11.0 µM,32%
same,growth inhibition,[7]; at 33.0 µM,88% (active)
same,growth inhibition,[7]; at 100.0 µM,89% (active)
same,growth inhibition,[8]; [17],15%
same,growth inhibition,[8]; [18],44%
same,growth inhibition,[8]; at 50.0 µM,39.2%
same,growth inhibition,[9]; at 1.2 µM,-8%
same,growth inhibition,[9]; at 3.7 µM,-10%
same,growth inhibition,[9]; at 11.0 µM,-17%
same,growth inhibition,[9]; at 33.0 µM,-13%
same,growth inhibition,[9]; at 100.0 µM,-6%
same,growth inhibition,[10]; [17],17%
same,growth inhibition,[10]; [18],78% (active)
same,growth inhibition,[10]; at 50.0 µM,74.5% (active)
same,growth inhibition,[11]; at 1.2 µM,-20%
same,growth inhibition,[11]; at 3.7 µM,-26%
same,growth inhibition,[11]; [17],9%
same,growth inhibition,[11]; at 11.0 µM,-22%
same,growth inhibition,[11]; at 33.0 µM,-10%
same,growth inhibition,[11]; [18],45%
same,growth inhibition,[11]; at 50.0 µM,0.4%
same,growth inhibition,[11]; at 100.0 µM,3%
same,growth inhibition,[12]; at 1.2 µM,-10%
same,growth inhibition,[12]; at 3.7 µM,-6%
same,growth inhibition,[12]; at 11.0 µM,-10%
same,growth inhibition,[12]; at 33.0 µM,-1%
same,growth inhibition,[12]; at 100.0 µM,23%
same,growth inhibition,[13]; at 1.2 µM,7%
same,growth inhibition,[13]; at 3.7 µM,-2%
same,growth inhibition,[13]; at 11.0 µM,-1%
same,growth inhibition,[13]; at 33.0 µM,4%
same,growth inhibition,[13]; at 100.0 µM,21%
same,growth inhibition,[14]; at 1.2 µM,20%
same,growth inhibition,[14]; at 3.7 µM,19%
same,growth inhibition,[14]; at 11.0 µM,41%
same,growth inhibition,[14]; at 33.0 µM,63%
same,growth inhibition,[14]; at 100.0 µM,77% (active)
same,growth inhibition,[15]; [17],31%
same,growth inhibition,[15]; [18],81% (active)
same,growth inhibition,[15]; at 50.0 µM,77.4% (active)
same,growth inhibition,[16]; at 1.2 µM,11%
same,growth inhibition,[16]; at 3.7 µM,56%
same,growth inhibition,[16]; at 11.0 µM,91% (active)
same,growth inhibition,[16]; at 33.0 µM,95% (active)
same,growth inhibition,[16]; at 100.0 µM,96% (active)
